Sampled rows, rich in hits. Any-hit rate of the full collection: about 3.6%.
D1 antagonist – blocks dopamine activation of the human D1 receptor; P21728; HEK293 TREx D1 cells, calcium flux, dopamine EC80; active compounds read low; activity change, negative = inhibition, % at 10 µM; 360,000 compounds, 3.2% hits; AID 504652; in the data active means activity change below about -30%; further: on the % scale 0 is the no-effect control and ±100 the full control effect
Target sequence (P21728 whole entry, looked up): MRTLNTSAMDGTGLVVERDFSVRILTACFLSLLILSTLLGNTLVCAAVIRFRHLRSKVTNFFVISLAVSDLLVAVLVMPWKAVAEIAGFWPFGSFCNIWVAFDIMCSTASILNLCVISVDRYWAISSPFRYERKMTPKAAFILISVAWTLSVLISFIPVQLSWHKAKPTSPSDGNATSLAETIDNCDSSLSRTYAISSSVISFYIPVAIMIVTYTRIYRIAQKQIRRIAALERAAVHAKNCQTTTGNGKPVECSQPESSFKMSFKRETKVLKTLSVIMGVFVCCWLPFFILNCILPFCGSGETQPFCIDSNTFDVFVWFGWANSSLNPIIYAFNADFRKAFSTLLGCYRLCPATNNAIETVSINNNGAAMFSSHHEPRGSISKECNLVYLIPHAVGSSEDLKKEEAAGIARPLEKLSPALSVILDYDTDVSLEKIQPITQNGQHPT
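Tetracycline-induced HEK293 Trex D1 cells, force-coupled to calcium, dye-loaded; compounds added and read 180 s, then EC80 dopamine added and calcium flux tracked kinetically another 180 s.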
LDHA block – LDHA (human) enzyme inhibition; P00338; purified LDHA, NADH/diaphorase-resazurin fluorescence; active compounds read low; activity change, % (values are at about 110 or 230 µM); 480,000 compounds, 0.15% hits; in the data active means activity change below about -30%;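 further: plate controls were DMSO wells for no effect and wells without enzyme for full effect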
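Human LDH5 at 2 nM final in Tris HCl pH 7.4 with 0.06 mM NADH and 0.2 mM pyruvate, reacted 5 minutes at room temperature. Remaining NADH coupled via diaphorase/resazurin; resorufin fluorescence read at 0 and 20 minutes, normalized to enzyme-free and DMSO wells.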
D1 PAM – human D1 dopamine receptor positive modulation; 360,000 compounds, 0.036% hits; AID 504651; P21728; HEK293 TREx D1 cells, calcium flux, dopamine EC20 potentiation; potentiation, % at 10 µM; in the data active means potentiation above about 30%; further: 0% is about no effect
TRHR agonist – activates the human TRH receptor. P34981. TRHR cells, calcium flux fluo-8, FDSS agonist mode. activation, % at 2 µM. 360,000 compounds, 0.18% hits; further: 0% is about no effect
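Agonist-mode FDSS calcium read (Ex 480/Em 530, 1 s cycles) in 1536-well TRHR cells with fluo-8 dye, after 10-cycle baseline and 23 nL compound addition; TRH at EC20 (10 nM final) added afterwards for the enhancer phase.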
D1 ag – human D1 receptor agonism | AID 504660 | HEK293 T-REx D1 cells, calcium flux, agonist mode | activation, % at 2 µM | 360,000 compounds, 1% hits; further: 0% is about no effect
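Agonism was scored from calcium flux recorded over 180 s (1 read/s) after pintool compound addition, following a 10-cycle baseline. Cells were inducible force-coupled HEK293 TREx D1, plated overnight at 30 C and loaded with no-wash calcium dye.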
TRHR enhancer – TRH receptor (human) allosteric enhancement; P34981; TRHR cells, fluo-8 calcium fluorescence, EC20 TRH enhancement; enhancement, % at 2 µM; 360,000 compounds, 0.66% hits; AID 493056; in the data active means enhancement above about 30%; further: 0% is about no effect
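Enhancer read-out: after compound pinning and an initial kinetic agonist-mode read, an EC20 of TRH (10 nM final) was injected and fluo-8 calcium signal (Ex 480/Em 530) followed at 1 s/cycle for 100 cycles in TRHR-expressing cells.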
* marks the source's active call; other numbers are inactive results. Unless noted, no stated cut-off is given here; in the data, active means activation above about 30%; inactive means the rest.

What do the screens show for `COC(=O)c1ccc(CSCc2ccc(C#N)cc2)cc1`?
D1 antagonist: -35*; D1 PAM: -12; TRHR agonist: -1; D1 ag: 8; TRHR enhancer: -11

How did N#C/C(=C/c1ccccc1C=O)c1nc2ccccc2s1 do in these assays?
LDHA block: -5

How did COc1ccc2nc(COc3ccccc3OC)[nH]c2c1 do in these assays?
LDHA block: -17

What do the screens show for `Cc1ccc(S(=O)(=O)N2CCOCC2)cc1C(=O)OCC(=O)Nc1ccc(Cl)cn1`?
LDHA block: 0

What do the screens show for `Cc1ccc(CSc2nc3c(c(=O)[nH]2)C(c2ccncc2)C2=C(CCCC2=O)N3)cc1` (stereo not given)?
D1 antagonist: -48*; LDHA block: -15; D1 PAM: -4; TRHR agonist: 0; D1 ag: -3; TRHR enhancer: -1

What do the screens show for `CCCC(=O)Nc1cc(-c2nc3cccnc3s2)ccc1C`?
D1 antagonist: 24; LDHA block: -1; D1 PAM: -3; TRHR agonist: 0; D1 ag: 49*; TRHR enhancer: 15

Results for NS(=O)(=O)c1ccc(NC(=O)/C=C/c2ccc(S(=O)(=O)NCc3ccco3)cc2)cc1 ?
D1 antagonist: -43*; LDHA block: -7; D1 PAM: -5; TRHR agonist: 1; D1 ag: 5; TRHR enhancer: -6

Results for CC(Sc1nc(-c2ccccc2)c(-c2ccccc2)o1)C(=O)NC(N)=O (stereo not given) ?
LDHA block: 3

What do the screens show for `CCn1cc(C(=O)NCCCOC)c(=O)c2cc(S(=O)(=O)N(C)C3CCCCC3)ccc21`?
D1 antagonist: 8; LDHA block: 6; D1 PAM: 1; TRHR agonist: 0; D1 ag: 0; TRHR enhancer: 4

What do the screens show for `Cc1cc(C)c2nc3sc(=Cc4ccc(-c5ccccc5C(=O)O)o4)c(=O)n3c2c1`?
LDHA block: -7

What do the screens show for `O=c1c2sccc2n(Cc2cc(=O)n3ccccc3n2)c(=O)n1-c1cccc(C(F)(F)F)c1`?
D1 antagonist: -15; LDHA block: -3; D1 PAM: 0; TRHR agonist: -2; D1 ag: -3; TRHR enhancer: 2

Results for COc1cc(NC(=O)CCc2c(C)nc3c(-c4ccc(F)cc4)c(C)nn3c2C)cc(OC)c1OC ?
D1 antagonist: -41*; LDHA block: 1; D1 PAM: -8; TRHR agonist: 0; D1 ag: 0; TRHR enhancer: 4

Results for Cc1ccccc1-c1cc2nc(C)c(C)c(=O)n2[nH]1 ?
D1 antagonist: -33*; LDHA block: -8; D1 PAM: -4; TRHR agonist: 0; D1 ag: 4; TRHR enhancer: 11

How did Cc1ccccc1NC(=O)Cn1c(SCC(=O)Nc2ccc(F)cc2)nc2ccccc21 do in these assays?
D1 antagonist: -80*; LDHA block: -6; D1 PAM: 0; TRHR agonist: 0; D1 ag: 1; TRHR enhancer: -2

What do the screens show for `Cc1cccc(Cn2c(SCc3ccccc3)nc3c2c(=O)n(C)c(=O)n3C)c1`?
LDHA block: 3

Results for COc1ccc(C(=O)Nc2ccc(C3(C)CC=NO3)cc2)cc1 (stereo not given) ?
LDHA block: -2

Results for CCc1ccc2oc(C(=O)Nc3ccc4nsnc4c3)cc(=O)c2c1 ?
LDHA block: 21

Results for COc1ccc(-c2nc3ccccc3o2)cc1NC(=O)c1cccc(Cl)c1 ?
LDHA block: -9

Assay outcomes: PubChem, National Center for Advancing Translational Sciences (NCATS)
